# From PubChem
# RAD52 inh – RAD52 DNA annealing inhibitors, primary screen, biochemical, FRET, single point, set 2; DNA repair protein RAD52 homolog (Homo sapiens), P43351; recombinant RAD52 DNA annealing, FRET fluorescence; inhibition, % at 18.7 µM; 360,000 tested, 0.46% active; AID 651710, 2012;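 active = every replicate showing at least 50% inhibition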
# Target sequence (P43351 whole entry, looked up): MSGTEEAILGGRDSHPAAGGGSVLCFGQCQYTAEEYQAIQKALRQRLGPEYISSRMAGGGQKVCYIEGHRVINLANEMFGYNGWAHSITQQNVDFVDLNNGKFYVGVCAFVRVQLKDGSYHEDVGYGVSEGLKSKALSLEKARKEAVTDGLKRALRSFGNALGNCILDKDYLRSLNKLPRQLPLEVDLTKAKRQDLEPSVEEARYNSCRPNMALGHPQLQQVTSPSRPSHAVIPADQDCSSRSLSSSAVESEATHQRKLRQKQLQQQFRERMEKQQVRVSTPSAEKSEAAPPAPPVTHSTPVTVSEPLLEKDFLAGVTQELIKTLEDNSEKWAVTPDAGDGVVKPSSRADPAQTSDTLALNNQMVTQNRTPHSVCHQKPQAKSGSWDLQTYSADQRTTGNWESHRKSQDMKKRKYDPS
# NSD2 inh – NSD2 histone methyltransferase inhibitors, primary screen, biochemical, AlphaScreen, single concentration, set 2 | Histone-lysine N-methyltransferase NSD2 (Homo sapiens), O96028 | NSD2 peptide methylation, 120 min | inhibition, % at 12.5 µM | 310,000 tested, 0.54% active | AID 743445, 2014; in the data active = inhibition above about 50%
# Casp6 inh – human caspase-6 inhibitors, primary screen, biochemical, VEID-R110 fluorescence, single point, set 2. P55212. purified caspase-6, Z-VEID-R110 cleavage fluorescence. inhibition, % at 12.5 µM. 350,000 tested, 0.53% active;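 active = mean inhibition across replicates at least about 35%, with every replicate also reaching that limit, limit read from the data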;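 also: 0% = median of neutral control wells and 100% = no fluorescence left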
# AF4-AF9 inh – inhibitors of AF4 peptide binding to AF9, primary screen, biochemical, AlphaScreen, biotin-AF4 peptide, FLAG-AF9, single point; inhibition, % at 10 µM; AID 651704, 2012; 350,000 tested, 0.47% active; Protein AF-9 (Homo sapiens), P42568;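 active = every replicate reaching a set inhibition limit, whatever the replicate mean, cut at about 25% in these data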;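 also: 0% = plate neutral control median and 100% = total signal loss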
# rRNA inh HTS – reduced GFP signal of wild-type E. coli, primary screen, bacterial rRNA inhibitor project, GFP/RFP fluorescence, OD600, single point | 350,000 tested, 1.6% active | E. coli WT GFP vs humanized-ribosome RFP mutants, 24 h; stronger effect = lower value; DMSO median 0, no signal -100 | GFP signal change (wild-type ribosome), % (concentration not given with the values);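 active = significant combined selectivity score with lowered wild-type GFP, culture density cut under 30%, mutant RFP and density less affected; inactive = any of these conditions unmet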
# AlphaScreen intf – AlphaScreen signal interference counter-screen, dose response, artefact control, biochemical, cherry-picked samples, luminescence; shares compounds with AF4-AF9 inh; AC50, µM (highest dose often 12 µM), for the others: at the highest dose activity change, negative = inhibition; 530 tested, 45% active; cut-off not given, nearly all actives have AC50 up to about 14 µM
# DNA binder FP – DNA-binding compounds via dye displacement, dose response, artefact control for RAD52 inhibitor project, biochemical, fluorescence polarization, cherry-pick. shares compounds with RAD52 inh. Salmon sperm DNA/acridine orange FP displacement. AC50, µM. 1,000 tested, 8% active. AID 652128, 2013;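 active = fitted half-maximal concentration for signal loss at or below twice the highest dose tested, in every separate run, actives reach about 64 µM in these data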
# Numbers without * were called inactive; i = inactive; ? = inconclusive; / = no result given; ! = not active in a repeat. Hits are enriched below; roughly 2.5% of the tested compounds scored in any of these assays.
SMILES,RAD52 inh,NSD2 inh,Casp6 inh,AF4-AF9 inh,rRNA inh HTS,AlphaScreen intf,DNA binder FP
Fc1ccc2c(c1)Sc1ccc(Cl)cc1CC2N1CCN(CCC2OCCO2)CC1 (centres undefined),81*,11,-19,16,-46,/,i
CCN(CC)CCNC(=S)Nc1ccc2nc(N3CCN(C)CC3)cc(C)c2c1,87*,/,-52,7,12,/,i
CN(C)CC/C=C1/c2ccc(F)cc2Sc2ccc(Cl)cc21,62*,23,5,36*,-47,-31%,i
CC(=O)N1C[C@@H]2C(c3ccccc3)[C@@H](C1)N2CC(F)(F)F (some centres undefined),/,/,/,/,-1,/,/
CCC(CO)Oc1cc(NC(=O)c2cccc(OC)c2)c2ncn(C(C)C)c2c1 (centres undefined),-2,/,3,-9,-17,/,/
O=C(Nc1ccc(Cl)cc1)N[C@@H]1CC[C@H](CCNC(=O)c2ccccc2F)O[C@H]1CO,2,/,-1,-3,-5,/,/
CC1CCN(CC(=O)Nc2ccc(N3CCCCCC3)cc2)CC1,75*,/,-6,53*,2,12µM*,i
CCN1CCc2nc(N)sc2C1,69*,14,-27,-5,5,/,i
CC(=O)c1ccc2c(c1)N(CCCN1CCC(CCO)CC1)c1ccccc1S2,2,/,4,6,-15,/,/
Cc1ccc(S(=O)(=O)Nc2ccc3c(c2)C(=O)N([C@@H](C)CO)C[C@H](C)[C@H](CN(C)C(=O)Nc2cccc4ccccc24)OCCCC[C@H](C)O3)cc1,-6,/,2,-2,2,/,/
C#CCOCCOCCOCCNc1nc(N2CCN(C(=O)[C@H](CCCCN)n3cc(CN)nn3)CC2)nc(N2CCN(C(=O)[C@H](CCCN=C(N)N)n3cc(C(N)[C@H](C)CC)nn3)CC2)n1 (some centres undefined),77*,/,-219,45*,6,-10%,?
CN1CCN(C(c2ccc(Br)cc2)c2cc(Cl)c3cccnc3c2O)CC1 (centres undefined),7,5,-4,84*,-53,2.8µM*,/
COc1ccc(CC(=O)Nc2ccc(S(=O)(=O)Nc3ncccn3)cc2)cc1,/,2,/,/,/,/,/
S=C(NN=C(c1ccccc1)c1ccccn1)N(Cc1ccccn1)Cc1ccccn1,-13,/,1,53*,-14,8µM*,/
CCC(C)(C)n1nnnc1C(c1cc2ccc(OC)cc2[nH]c1=O)N1CCc2ccccc2C1 (centres undefined),/,-1,/,/,/,/,/
CNC[C@H]1OCCCC[C@H](C)Oc2ccc(NS(=O)(=O)c3ccc(F)cc3)cc2C(=O)N([C@@H](C)CO)C[C@@H]1C,-57,/,-2,0,3,/,/
COc1ccc(NC(=O)N(C)C[C@H]2OCCCC[C@H](C)Oc3ccc(NC(=O)C4CCCCC4)cc3C(=O)N([C@H](C)CO)C[C@H]2C)cc1,/,/,/,/,3,/,/
COc1ccc2c3c(n(C)c2c1)[C@H](CO)NCC31CN(Cc2ccc(Cl)cc2)C1,/,/,/,/,-21,/,/
O=C(O)c1cccc(S(=O)(=O)N(Cc2ccccc2)c2ccccc2)c1,-10,3,2,-2,-39,/,/
COc1ccccc1/C=C/C(=O)NCC(=O)N/N=C/c1ccccc1,-12,-1,-1,0,-11,/,/
Oc1ccccc1C=NCCCCCCN=Cc1ccccc1O,59*,4,-90,39*,9,-13%,i
C#CCOCCOCCOCCNc1nc(N2CCN(C(=O)[C@H](CCCCN)n3cc(CN)nn3)CC2)nc(N2CCN(C(=O)[C@H](CC(N)=O)n3cc(C(N)[C@H](C)CC)nn3)CC2)n1 (some centres undefined),64*,/,-141,?,7,-13%,i
COc1ccc(NC(=O)c2ccc(-c3ccc(-c4noc(C)n4)cc3C)cc2)cc1N1CCN(C)CC1,101*,/,/,38*,/,12µM*,i
CCCNC(=O)N1[C@@H](CO)[C@H](c2ccccc2)C12CN(C(=O)c1cccnc1)C2,/,/,/,/,2,/,/
N#Cc1nc(-c2cccs2)oc1N1CCN(Cc2ccccc2)CC1,-10,/,-1,31*,-24,-27%,/
SMILES,RAD52 inh,NSD2 inh,Casp6 inh,AF4-AF9 inh,rRNA inh HTS,AlphaScreen intf,DNA binder FP
Cc1oc(-c2cccc3ccccc23)nc1CN1CCN(c2ncnc3ccccc23)CC1,-29,-16,0,22,-54,-10%,/
Cn1ccc2c(/C=C/c3ccc(F)cc3)cc3c(c21)C1CCC3C1 (centres undefined),-13,/,-1,44*,2,9%,/
COc1ccc(-c2cc(NC=O)c3ncc(-c4cccc(C(=O)NCCN(C)C)c4)n3c2)cc1,90*,14,-69,26*,0,-25%,i
CC(=NNC(=S)N1CCN(C2CCCCCC2)CC1)c1ccccn1,-16,-2,-25,46*,16,1.2µM*,/
CN(C)CCCN1c2ccccc2Sc2ccc(Cl)cc21,101*,/,1,39*!,-33,-32%,i
CC(C)N1CCc2c(sc(NC(=O)c3ccc4ccccc4c3)c2C(N)=O)C1,i,-7,-33,-3,-24,/,/
COc1ccc(NCc2nn(CC(=O)c3ccc(Br)cc3)c3[n+]2CCCCC3)cc1,5,31,14,30*,-16,-43%,/
CC(C)(C)[S@@](=O)N1Cc2cc(C(=O)N3CCOCC3)nc(-c3cccc(C4=CCCC4)c3)c2[C@H]1CCO,/,/,/,/,5,/,/
CCCCCN=C(N)N/N=C/c1c[nH]c2ccc(OC)cc12,56*,/,/,35*,/,-39%,i
COc1ccc(C=C(C#N)C(=O)c2ccccc2)cc1,-6,17,0,1,/,/,/
COCC(=O)Nc1ccc2c(c1)C(=O)N(C)C[C@@H](OC)[C@H](C)CN(C(=O)c1cnccn1)[C@@H](C)CO2,-2,/,-1,0,2,/,/
OC(CN1CCCC1)Cn1ccc2ccccc21 (centres undefined),62*,6,-40,22,5,/,i
COc1ccc(-n2cccc2/C=C2\C(=N)N3N=C(C(C)C)SC3=NC2=O)cc1,-95,10,5,1,-40,/,/
CCOc1cc(CNCCCN2CCOCC2)cc(Br)c1OCc1ccccc1Cl,50*,8,-7,19,-52,/,i
CN(C)CC/C=C1\c2ccc(F)cc2Sc2cc(F)c(Cl)cc21,71*,23,7,46*,-43,-42%,i
COc1cccc(OCC(O)CN2CCC(CN3C(=O)c4cccc5cccc(c45)C3=O)CC2)c1 (centres undefined),86*,5,-3,34*,-36,-10%,i
CC(=O)Nc1cc(-c2cccc(NS(C)(=O)=O)c2)cn2c(-c3cccc(C(F)(F)F)c3)cnc12,-73,2,0,3,1,/,/
CCOc1ccc(C(=O)NCC(=O)OCc2cc([N+](=O)[O-])cc3c2OCOC3)cc1OCC,-6,1,4,0,12,/,/
